Test results reported in PubChem BioAssay AID1159580 (chemical genetic matrix, 2015).
In all, about 5,500 compounds went through this assay and about 2,000 (36%) were called active. About 18% were inconclusive and are not listed. No stated cut-off is given here; in the data, active means normalized growth mostly below about 0.91 (no sharp cut-off); inconclusive means no clear call, values can overlap the other calls; inactive means mostly above about 0.92. Some of the results follow.

Test: chemical genetic growth profiling, strain panel (AID 1159580);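 further: tested at 20 µM; growth read once vehicle control cultures reached saturation at 30 °C; 1 = growth at the plate median or of vehicle wells; lower values mean less growth of the strain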
Conditions: S. cerevisiae deletion strains, growth OD

Measured: normalized growth

CC(=O)O[C@H]1CCC2(C)C3=C(CCC2C1(C)C)[C@]1(C)CCC(C(C)CCC=C(C)C)[C@@]1(C)CC3 (stereo not given in full)
inactive: locus YAL021C, strain ccr4, hits give low values 1.05 | locus YAL026C, strain drs2, hits give low values 0.971 | locus YAL030W, strain snc1, hits give low values 0.996 | locus YBL061C, strain skt5, hits give low values 0.99 | locus YBR009C, strain hhf1, hits give low values 0.998 | locus YBR023C, strain chs3, hits give low values 0.984 | locus YBR171W, strain sec66, hits give low values 0.994 | locus YBR231C, strain swc5, hits give low values 0.961 | locus YBR279W, strain paf1, hits give low values 0.996 | locus YCL011C, strain gbp2, hits give low values 1.01 | locus YCL016C, strain dcc1, hits give low values 1.01 | locus YCL061C, strain MRC1, hits give low values 0.995 | locus YCL069W, strain vba3, hits give low values 0.999 | locus YCR088W, strain abp1, hits give low values 1 | locus YDL005C, strain med2, hits give low values 0.983 | locus YDL040C, strain nat1, hits give low values 0.991 | locus YDR001C, strain nth1, hits give low values 1.01 | locus YDR069C, strain doa4, hits give low values 0.966 | locus YDR137W, strain rgp1, hits give low values 0.957 | locus YDR159W, strain sac3, hits give low values 0.965 | locus YDR195W, strain ref2 0.958 | locus YDR297W, strain sur2, hits give low values 0.993 | locus YDR334W, strain swr1, hits give low values 1 | locus YDR335W, strain msn5, hits give low values 1.01 | locus YDR392W, strain spt3, hits give low values 0.979 | locus YEL003W, strain gim4, hits give low values 0.969 | locus YEL037C, strain rad23, hits give low values 0.999 | locus YEL061C, strain CIN8 (second series), hits give low values 1.01 | locus YER015W, strain faa2, hits give low values 0.996 | locus YER016W, strain bim1, hits give low values 0.995 | locus YER111C, strain swi4, hits give low values 0.986 | locus YER155C, strain BEM2 (second series), hits give low values 1.02 | locus YFR010W, strain ubp6, hits give low values 0.97 | locus YGL167C, strain pmr1, hits give low values 0.99 | locus YGL173C, strain kem1, hits give low values 0.971 | locus YGL227W, strain vid30, hits give low values 0.996 | locus YGL240W, strain doc1, hits give low values 0.988 | locus YGL253W, strain hxk2, hits give low values 0.933 | locus YHR013C, strain ard1, hits give low values 1.02 | locus YHR027C, strain rpn1, hits give low values 0.993 | locus YHR030C, strain SLT2, hits give low values 0.968 | locus YHR079C, strain IRE1, hits give low values 0.994 | locus YHR142W, strain chs7, hits give low values 0.994 | locus YJL092W, strain hpr5, hits give low values 0.996 | locus YJL095W, strain BCK1 (second series), hits give low values 0.999 | locus YJL095W, strain BCK1, hits give low values 0.956 | locus YJL115W, strain asf1, hits give low values 0.987 | locus YJL129C, strain trk1, hits give low values 0.977 | locus YJL154C, strain vps35, hits give low values 0.999 | locus YJL164C, strain tpk1, hits give low values 1.03 | locus YJL166W, strain qcr8, hits give low values 0.98 | locus YJL187C, strain SWE1, hits give low values 0.997 | locus YJR066W, strain TOR1, hits give low values 0.937 | locus YKL160W, strain elf1, hits give low values 1.03 | locus YKR026C, strain gcn3, hits give low values 0.992 | locus YKR091W, strain srl3, hits give low values 1 | locus YLL001W, strain dnm1, hits give low values 0.958 | locus YLL026W, hits give low values 1 | locus YLL041C, strain sdh2, hits give low values 1 | locus YLR027C, strain aat2, hits give low values 1 | locus YLR113W, strain HOG1, hits give low values 0.957 | locus YLR221C, strain rsa3, hits give low values 0.98 | locus YLR258W, strain gsy2, hits give low values 0.999 | locus YLR262C, strain YPT6 (second series), hits give low values 0.951 | locus YLR320W, strain mms22, hits give low values 0.995 | locus YLR342W, strain FKS1, hits give low values 1 | locus YLR357W, strain rsc2, hits give low values 0.996 | locus YLR370C, strain arc18, hits give low values 0.988 | locus YLR384C, strain iki3, hits give low values 0.968 | locus YML120C, strain ndi1, hits give low values 1.01 | locus YMR058W, strain fet3, hits give low values 0.975 | locus YMR125W, strain sto1, hits give low values 1.02 | locus YMR129W, hits give low values 1 | locus YMR205C, strain PFK2, hits give low values 1.03 | locus YMR231W, strain pep5, hits give low values 0.983 | locus YNL071W, strain lat1, hits give low values 1.04 | locus YNL183C, strain NPR1, hits give low values 0.896 | locus YNL209W, strain ssb2, hits give low values 1.01 | locus YNL248C, strain rpa49, hits give low values 0.97 | locus YNL322C, strain KRE1 (second series), hits give low values 0.978 | locus YNR049C, strain mso1, hits give low values 0.988 | locus YOR001W, strain rrp6, hits give low values 0.923 | locus YOR070C, strain gyp1, hits give low values 1 | locus YOR080W, strain dia2, hits give low values 0.969 | locus YOR083W, strain WHI5, hits give low values 1.02 | locus YOR106W, strain vam3, hits give low values 1.02 | locus YOR231W, strain MKK1, hits give low values 0.969 | locus YOR265W, strain rbl2, hits give low values 1.01 | locus YOR270C, strain vph1, hits give low values 0.814 | locus YOR290C, strain snf2, hits give low values 1.02 | locus YPL051W, strain arl3, hits give low values 0.989 | locus YPL078C, strain atp4, hits give low values 1.04 | locus YPL106C, strain sse1, hits give low values 1.09 | locus YPL240C, strain hsp82, hits give low values 0.994 | locus YPL256C, strain CLN2, hits give low values 0.979
